In the library only some 3.5% were active in any assay of this set; here they are far more common.
TROY signal inh: TROY signaling inhibition | inhibition, % at 10 µM | Q293 LMP1-TROYcd NF-kB luciferase reporter, 4 h | 360,000 compounds, 0.98% hits;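 active = compounds whose plate-normalised and pattern-corrected inhibition of the luciferase reporter signal at the single screening dose is 50% or more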
TWEAK Fn14 block: blocks TWEAK-Fn14 interaction in a reporter cell assay; TWEAK-stimulated Fn14 reporter cells, luciferase luminescence, 8 h; inhibition, % at 10 µM; 360,000 compounds, 2% hits; in the data active = inhibition above about 50%
PPC-1+TRAIL kill: kills PPC-1 cancer cells in the presence of TRAIL; PPC-1 cells + TRAIL, ATPLite viability luminescence; cell killing (% activity), % at 4 µM or 5 µM; 220,000 compounds, 0.41% hits;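 active = cell killing above 50% in the first pass at 4 µM, then a duplicate retest at 5 µM averaging 50% or more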;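 note: plate controls were cells with TRAIL plus DMSO for no effect and medium-only wells lacking cells for full effect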
Platelet DG rel: platelet dense granule release activity; human platelet-rich plasma, SFLLRN dense granule ATP release, luminescence; inhibition, %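 (compounds screened at 7.5 µM in platelet-rich plasma)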; 300,000 compounds, 0.22% hits; AID 1663;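 active = mean replicate score, as percent of positive control, at or above 50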
HSP90 refold inh: blocks HSP90-mediated luciferase refolding in reticulocyte lysate | Rabbit reticulocyte lysate, luciferase refolding luminescence, 3 h | inhibition, % at 5.6 µM | 290,000 compounds, 0.91% hits;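 active = inhibition above the screen-wide mean plus 3 SD, computed separately per campaign, cut at about 16% in these data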;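 note: 0% = DMSO wells and 100% = 60 µM geldanamycin wells; inhibitors lower the luminescence because luciferase stays unfolded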
C8 TRAIL sens: sensitizes caspase-8 expressing cells to TRAIL; inhibition (viability loss, TRAIL sensitization), % at 10 µM; 360,000 compounds, 1% hits; NB7+C8 cells + TRAIL, ATPlite viability luminescence; AID 624354;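 active = compounds causing at least 50% loss of cell viability in the single-dose screen, relative to plate controls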
Active calls of the source: *; . = no result given.

SMILES	TROY signal inh	TWEAK Fn14 block	PPC-1+TRAIL kill	Platelet DG rel	HSP90 refold inh	C8 TRAIL sens
CCc1ccc(NC(=O)c2ccc3c(=O)n4c(nc3c2)CCCCC4)cc1	14	-1	8	4	1	0
CCN1CCN(CCNC(=O)c2ccc(/C=C3\Sc4ccccc4N(Cc4ccccc4F)C3=O)cc2)CC1	65*	-66	15	-13	4	25
CC12CCC3C(CCC4CC(O)CCC43C)C1CC(O)C2 (stereo not given)	26	26	.	.	.	1
CN(CCc1ccccc1)C(=O)c1ccc(NC(=O)Cc2ccc(NC(=O)C3CCCN(C(=O)CCc4ccccc4)C3)cc2)cc1 (stereo not given)	23	58*	.	.	.	29
CCOC(=O)C1=CC[C@@H](c2ccccc2C(F)(F)F)N(S(=O)(=O)c2ccc(C)cc2)[C@H]1c1ccc(C#N)cc1	17	0	.	.	.	4
O=C(CSc1nnc(NC(=O)c2ccco2)s1)NCc1ccc2c(c1)OCO2	9	-2	-4	-2	8	-7
NC(=O)c1cc(NC(=O)CCc2nc3ccccc3s2)cc(C(N)=O)c1	-4	13	.	14	-2	-5
NC(=O)c1ccccc1N	-8	-13	.	-1	.	4
COc1ccccc1/C=N\NC(=O)c1ccc(COc2ccc(C)c(C)c2)o1	-42	-14	.	4	.	2
C[C@H](CO)N1C[C@H](C)[C@H](CN(C)CC2CCCCC2)Oc2ccc(NS(=O)(=O)c3ccc(F)cc3)cc2CC1=O	0	0	.	.	.	5
Cc1cc(Cl)ccc1C(O)c1ncc(-c2cccc3ccccc23)[nH]1 (stereo not given)	11	-47	.	.	.	3
Cc1cc(S(=O)(=O)NCc2ccccc2)ccc1OCC(=O)Nc1cccc([N+](=O)[O-])c1	42	52*	37	6	-2	4
COc1ccc(C(=O)Nc2cc(C)c(NC(=O)c3ccccn3)cn2)cc1	-48	-10	.	14	1	69*
Cc1nn(S(=O)(=O)c2cccs2)c(C)c1Sc1ccc([N+](=O)[O-])cc1	35	50*	-22	-2	-2	22
O=C(c1ccccc1)c1ccc(OCCCN2CCCC2)cc1	-16	0	25	-9	0	11
CC(=O)n1cc(N(C(=O)CCl)c2ccc(C)cc2)c2ccccc21	-30	56*	38	8	12	95*
Cc1ccc(S(=O)(=O)N2CCN(C(=O)Cn3nc(C(=O)O)c4ccccc4c3=O)CC2)cc1	.	.	8	19	-1	.
Cc1cc(Cl)ccc1C(O)c1ncc(-c2ccc(Cl)cc2)[nH]1 (stereo not given)	11	9	.	.	.	-15
COCCNC(=O)/C(C#N)=C/C(C)=C/c1ccccc1	-23	4	11	7	1	-10
COc1ccccc1/C=N/Nc1nccnc1Cl	-39	9	14	68*	16	7
CSc1cccc2sc(NC(=O)C3=COCCO3)nc12	-45	-5	.	2	.	-16
O=C(COC(=O)c1ccc[nH]c1=O)Nc1cc(S(=O)(=O)N2CCCCC2)ccc1Cl	9	-11	-35	3	-1	-9
Clc1ccc(-c2nc(-c3cnccn3)no2)cc1	-56	34	25	10	-5	53*
C=CCn1c(C)cc(C(=O)CSc2nc3ccccc3c(=O)[nH]2)c1C	-12	14	15	.	1	25
CCOC(=O)c1ccc(-c2ccc(N3C(c4ccsc4)=Cc4ccc(F)cc4C3c3c[nH]c4ccc(C#N)cc34)cc2)cc1F (stereo not given)	14	53*	.	.	.	8
SMILES	TROY signal inh	TWEAK Fn14 block	PPC-1+TRAIL kill	Platelet DG rel	HSP90 refold inh	C8 TRAIL sens
CCOc1ccc(C(=O)NCC(c2ccco2)N2CCOCC2)cc1 (stereo not given)	-20	-7	.	-2	.	-20
COc1cc(-c2cc(NC(C)=O)c3ncc(-c4cc(OC)c(OC)c(OC)c4)n3c2)cc(OC)c1OC	6	50*	.	.	.	32
Cc1ccsc1C(=O)OCC(=O)NC1CCCCC1	-45	-6	.	.	.	-3
COc1ccc(-c2cn[nH]c2-c2ccc(OCc3ccccc3)cc2O)cc1	31	63*	0	11	2	-20
COc1ccc(C2(O)CCN(CC(=O)Nc3nc(-c4ccccc4)cs3)CC2)cc1	46	83*	2	5	-2	-6
N/C(=N\c1nc2ccccc2o1)NC(=O)/C=C/c1ccccc1	40	55*	1	12	1	9
COc1ccccc1NS(=O)(=O)NC(=O)c1c(C)[nH]c2ccccc12	-13	4	.	6	-4	-4
COc1cccc(-c2nnc3n2N=C(C(C)(C)C)CS3)c1	64*	92*	20	-4	-2	34
COc1ccc(-c2cc(C(F)(F)F)nc(S(=O)(=O)CCCC(=O)Nc3cccc(O)c3)n2)cc1OC	53*	96*	6	0	4	-13
C#Cc1cccc(NC(=O)Cc2cccs2)c1	-10	-10	.	-5	-2	-3
Cc1ccc(OCCN2CCN(c3ncnc4sc(C)c(C)c34)CC2)cc1	39	50*	0	10	1	15
O=c1[nH]c(=O)c2cc([N+](=O)[O-])cc([N+](=O)[O-])c2[nH]1	68*	7	8	-1	-2	-2
CC1=CN2C(=N)/C(=C/c3ccco3)C(=O)N=C2S1	40	81*	45	2	-4	58*
COc1ccc2nc(NC(=O)C3CC(=O)N(c4ccc5c(c4)OCCO5)C3)sc2c1 (stereo not given)	-16	5	.	.	.	-5
CCc1ccc(OCCCCN(C)Cc2ccccc2)cc1	6	11	.	0	-3	-21
Cc1nc(S/C(=C\c2ccc(OCc3ccccc3Cl)cc2)C(=O)O)n[nH]1	.	83*	21	.	-4	3
O=C(CSc1nnc(NC(=O)c2ccccc2)s1)NCC1CCCO1 (stereo not given)	2	-10	.	-5	-1	56*
CCc1nc(Nc2cc(OC)ccc2OC)c2oc3ccccc3c2n1	-12	-5	.	6	-4	-7
Cc1cc(C)cc(NC(=S)N2CCC(NC(=O)c3ccco3)CC2)c1	-11	6	.	0	-3	-13
OC1CN=C2C=CC=CN2C1 (stereo not given)	11	-16	7	54*	4	-10
O=C(CSC1CC(=O)N(c2ccc(C(=O)O)cc2)C1=O)Nc1ccc(Cl)cc1 (stereo not given)	-17	-7	6	-1	-4	-1
CCN1C[C@@H]2[C@@H]3C(=O)N(C)C(=O)[C@@H]3[C@](C)(C(=O)OC)N2C1=NC	-10	8	.	.	.	-13
Cc1ccc(S(=O)(=O)N2CCC(c3nc4c(nnn4Cc4ccccc4)c(=O)[nH]3)CC2)cc1	3	-5	4	-1	-1	21
O=C(OCc1nc2ccc(Cl)cc2n1CCO)c1ccc(O)cc1	77*	67*	8	8	0	-12
CCS(=O)(=O)N1Cc2ccccc2CC1C(=O)Nc1nc2ccccc2s1 (stereo not given)	70*	81*	17	-12	26*	29
